# An excerpt weighted towards active compounds, which were near 4.9% of everything screened.
# Mdm2-MdmX inh: human Mdm2/MdmX binding inhibition. O15151+Q00987. SaOS-2 split-luciferase Mdm2/MdmX complementation, luminescence. inhibition, % at 8 µM. 3% of 330,000 active;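 active = inhibition of at least 50% at 8 µM in the primary screen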
# Beta cell apopt: beta cell apoptosis inhibition. INS-1E cytokine-induced death, ATP luminescence, 48 h; percent of positive-control rescue, neutral wells zero. protection from apoptosis, % (concentration not given with the values). 0.8% of 300,000 active. AID 435005;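 active = Every replicate reaches about 75%, or at least half do and their mean reaches it too, limit read from the data; inconclusive = At least half of replicates reach the limit but their mean does not; inactive = Under half of replicates reach the limit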;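 note: higher means more ATP so stronger rescue from cytokine killing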
# Calb FLC: C. albicans growth modulation with fluconazole | C. albicans CaCi-2 (fluconazole-resistant clinical isolate) + fluconazole, Alamar Blue growth, 48 h | growth inhibition, % (concentration not given with the values) | 0.57% of 300,000 active | AID 1979;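 active = growth inhibition above about 58% in most replicates, limit read from the data, passing the limit was not always enough; inconclusive = exactly half the replicates above a set limit; inactive = most replicates below a set limit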;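 note: all wells also contain fluconazole at 8 µg/ml as a sub-toxic cotreatment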
# PP1 inh: blocks human PP1-alpha phosphatase, a PP5 counter-screen. AID 2235. 0.9% of 320,000 active. inhibition, % at 6.7 µM. purified PP1alpha, OMFP fluorescence;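 active = inhibition above the mean inhibition of all tested compounds plus 3 SD, computed separately for each screening campaign, cut at about 15% in these data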
# PP5 primary: inhibitors of human protein phosphatase 5 (PP5); purified PP5c, OMFP substrate fluorescence; inhibition, % at 6.7 µM; 0.18% of 320,000 active;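 active = inhibition above the campaign's mean inhibition across all tested compounds plus 3 SD, cut at about 9.5% in these data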
# Target sequence (P53041 whole entry, looked up): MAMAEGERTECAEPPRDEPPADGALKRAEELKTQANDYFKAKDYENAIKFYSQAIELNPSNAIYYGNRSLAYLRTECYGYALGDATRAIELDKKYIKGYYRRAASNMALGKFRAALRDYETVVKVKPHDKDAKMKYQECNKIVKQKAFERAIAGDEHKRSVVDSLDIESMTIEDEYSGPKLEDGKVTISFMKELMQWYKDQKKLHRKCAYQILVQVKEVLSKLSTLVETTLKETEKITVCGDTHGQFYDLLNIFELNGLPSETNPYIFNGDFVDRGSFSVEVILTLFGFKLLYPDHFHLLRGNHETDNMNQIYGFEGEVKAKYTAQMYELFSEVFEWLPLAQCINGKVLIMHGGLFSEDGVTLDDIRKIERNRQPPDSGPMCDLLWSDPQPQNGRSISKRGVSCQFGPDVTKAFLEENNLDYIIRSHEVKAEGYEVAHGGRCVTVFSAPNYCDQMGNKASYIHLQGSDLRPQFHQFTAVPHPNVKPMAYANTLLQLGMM
# CSC inhib: blocks cancer stem cells | AID 2717 | cancer stem cell-like cells viability, luminescence | inhibition, % at 7.5 µM | 1.1% of 300,000 active; in the data active = inhibition above about 75%; inconclusive = no clear call, values can overlap the other calls; tested in HMLE shEcad cells
# Mdm2-MdmX conf: human Mdm2/MdmX binding inhibition, confirmed | shares compounds with Mdm2-MdmX inh | luminescent assay | inhibition, % at 8 µM | 55% of 10,000 active; in the data active = inhibition above about 40%
# Full FLuc ctr: full-length luciferase inhibition in Mdm2/MdmX counter-screen; shares compounds with Mdm2-MdmX inh; SaOS-2 full-length luciferase counterscreen, luminescence; inhibition, % at 8 µM; 77% of 6,200 active; AID 504607;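 active = mean inhibition at 8 µM reaching about 37%, which flags the compound as non-specific, limit read from the data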;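 note: p53-null SaOS-2 cells with luciferase driven by a doxycycline-inducible promoter; compound on cells about two nights before reading with doxycycline added after day one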
# Numbers stand for hits; – = inactive; ? = inconclusive; · = no result given; ! = not active in a repeat.
SMILES,Mdm2-MdmX inh,Beta cell apopt,Calb FLC,PP1 inh,PP5 primary,CSC inhib,Mdm2-MdmX conf,Full FLuc ctr
O=C(Nc1ccc2cn[nH]c2c1)c1c(Cl)cccc1Cl,–,·,–,–,–,–,·,·
Cc1ccc(-n2c(SCC(=O)Nc3nccs3)nc3c(c2=O)SCC3)cc1,–,–,–,–,–,–,·,·
CC(=O)c1cccc(NC(=O)C2CCN(C(=O)c3cccs3)CC2)c1,–,–,–,–,–,–,·,·
O=C1C(SCCO)=C(SCCO)C(=O)c2ccccc21,82,99,·,–,–,102,75,–
CCOC(=O)c1sc(/N=C/c2ccc(O)cc2O)cc1C,–,–,–,–,–,–,·,·
COc1ccc(-c2ccc3c(c2)S(=O)(=O)c2cccc(C(=O)NCCOc4ccccc4Cl)c2C3=O)cc1OC,95,91,·,·,·,·,–,·
C/C(N)=C(/C#N)C(=O)CSc1nnc(Nc2cccc(C)c2C)s1,–,–,–,–,–,–,·,·
CCOc1ccccc1NC(=O)C1CCN(c2nc(-c3ccc(OC)cc3)no2)CC1,–,–,–,–,–,–,·,·
Cc1cc(C)nc(SCc2nnc(SCC(=O)Nc3nccs3)n2Cc2ccco2)n1,–,–,–,–,–,–,·,·
O=c1[nH]c(=O)n(CCc2ccc(F)cc2)c(O)c1C=NCc1ccc2c(c1)OCO2,80,–,–,–,–,·,–,·
CCOc1ccc(CN(C)C(=O)CCl)cc1,56,–,–,–,–,–,–,·
CC(C)[C@]1(c2ccccc2)ON(c2ccccc2C(F)(F)F)C1=O,–,–,·,–,–,–,·,·
COc1ccc(C2CC(c3cccs3)=NN2C(=O)COC(=O)c2cncc(Br)c2)cc1OC (stereo not drawn),–,–,–,–,–,–,·,·
CCN(CC)S(=O)(=O)c1ccc(OC)c(NC(=O)c2cc3c(=O)n4ccccc4nc3s2)c1,55.4,–,–,–,–,–,–,·
O=C(Nc1ccc2nc3n(c(=O)c2c1)CCCC3)c1cc([N+](=O)[O-])ccc1F,100.4,–,–,–,–,–,91.0,52.4
Cc1ccc(CNC(=O)CSc2nc(=O)n3ccccc3n2)cc1,–,–,–,–,–,–,·,·
CCC(=O)NC(c1ccc(OC)cc1)c1cc(Cl)c2cccnc2c1O (stereo not drawn),79,96,104,16,–,119,81,–
COc1cccc(-c2cc(C(=O)Nc3ccc(N(C)C(C)=O)cc3)c3cc(Br)ccc3n2)c1,62,–,–,–,–,–,–,·
CCS(=O)(=O)N1Cc2ccccc2CC1C(=O)Nc1nc2ccccc2s1 (stereo not drawn),59,–,–,–,–,–,70,162
O=C(CCl)N1CCN(S(=O)(=O)c2ccc3c(c2)CCC3)CC1,64,–,·,–,–,·,–,·
Oc1c(Br)cc(Br)cc1/C=N/n1c(-c2ccccc2)n[nH]c1=S,–,–,–,–,–,–,·,·
CC(=O)NC(c1ccc(C(C)C)cc1)c1ccc2cccnc2c1O (stereo not drawn),81,90,–,–,–,109,83,–
COc1cc(C(C(=O)NC2CCCC2)N(Cc2ccco2)C(=O)c2snc(C(N)=O)c2N)cc(OC)c1OC (stereo not drawn),–,–,–,–,–,–,·,·
COc1ccccc1N1CCN(C(=O)CN2C(=O)c3ccccc3S2(=O)=O)CC1,–,–,–,–,–,–,·,·
COc1cc(/C=N/NC(=O)c2c(-c3c(Cl)cccc3Cl)noc2C)ccc1OCC(N)=O,–,·,–,·,·,·,·,·
CC(C)(C)C(=O)/C=c1\s/c(=C\c2ccc(-c3ccc([N+](=O)[O-])cc3)o2)c(=O)n1CC(=O)NC(N)=O,68,–,–,–,–,–,58,54
